Laboratory results taken from ChEMBL document CHEMBL3988442, “University of Dundee, Small-Polar-MMV Screening Library” (2021).
In all, about 48,000 compounds went through this assay and about 13,000 (27%) showed an effect of 50% or more. Some of the results follow.

system: Wolbachia pipientis; experiment: Anti-Wolbachia Cell-Based Screen; type: functional; parameters: scale not given: in the data most compounds retested in dose-response had high values; conditions: 5 µM

**Q.** For `O=C(COc1ccc(Br)cc1F)Nc1cn[nH]c1`, which “Percent Effect” value is on record?
**A.** -2.369%

**Q.** With `Cc1cc(C)cc(N2CCN(C(=O)C3CN(C)C(=O)N3)CC2=O)c1` (stereo unspecified) as the compound, how does the “Percent Effect” value read?
**A.** 83.41%

**Q.** `O=C(Nc1ccc(OC(F)F)cc1)N1CCC(c2nnc[nH]2)CC1` was tested. Which “Percent Effect” value did it give?
**A.** -4.065%

**Q.** For `Cc1nn(-c2ccccc2Cl)c(C)c1CCC(=O)O`, which “Percent Effect” value is on record?
**A.** 123.4%

**Q.** For `CCc1cnc(C)nc1NCCN1CCOCC1`, which “Percent Effect” value is on record?
**A.** -2.451%

**Q.** With `CN1CCN(Cc2ccccc2Oc2nccc3occc23)CC1` as the compound, how does the “Percent Effect” value read?
**A.** 2.64%

**Q.** For `COc1cccc(-c2ncc3c(n2)N(C)CCN(CCN(C)C)C3=O)c1`, which “Percent Effect” value is on record?
**A.** 82.33%

**Q.** For `CN(C)c1cc(C(=O)N2CCCC2c2cnn(C)c2)ccn1` (stereo unspecified), which “Percent Effect” value is on record?
**A.** 118.6%

**Q.** For `Cc1ccc2c(c1)N(C(=O)c1c[nH]c(C)cc1=O)CC(C)O2` (stereo unspecified), which “Percent Effect” value is on record?
**A.** 67.22%

**Q.** `O=C(Nc1ccc(-c2ccco2)cc1)C1CCCN(Cc2ccon2)C1` (stereo unspecified) was tested. Which “Percent Effect” value did it give?
**A.** 13.81%

**Q.** With `CNc1cc(CNC(=O)c2ccccn2)nc(-c2ccncc2)n1` as the compound, how does the “Percent Effect” value read?
**A.** -12.05%

**Q.** Which “Percent Effect” value does the source give for `COCC(=O)N1CCO[C@]2(CCC[C@H]2COC)C1` here?
**A.** 106.8%

**Q.** With `CCn1cnnc1CNC(=O)N1CCN(Cc2ccco2)CC1` as the compound, how does the “Percent Effect” value read?
**A.** 145.2%

**Q.** With `O=C1COc2c(cccc2C(=O)N2CCCC2Cn2cccn2)N1` (stereo unspecified) as the compound, how does the “Percent Effect” value read?
**A.** -10.2%

**Q.** For `O[C@@H]1C[C@H]2CN(Cc3ccccc3)[C@H](Cc3ccccc3)CN2C1`, which “Percent Effect” value is on record?
**A.** 111.3%

**Q.** How did the “Percent Effect” value turn out when `Nc1nc2nc(C3CCCN(C(=O)c4cscn4)C3)ccc2s1` (stereo unspecified) was run?
**A.** -1.798%

**Q.** How did the “Percent Effect” value turn out when `Cc1cc(C)n(CC(=O)N2CCCCC2CCN(C)C)c(=O)n1` (stereo unspecified) was run?
**A.** 101.4%

**Q.** Which “Percent Effect” value does the source give for `CC(C)(C)c1coc([C@@H]2COCCN2CC2CC2)n1` here?
**A.** -8.42%

**Q.** How did the “Percent Effect” value turn out when `COCCn1ccc(NCc2scnc2C)n1` was run?
**A.** 1.852%

**Q.** `Cc1nc(N2CCOCC2)nc(C)c1NC(=O)COc1ccccc1` was tested. Which “Percent Effect” value did it give?
**A.** 15.56%

**Q.** Which “Percent Effect” value does the source give for `O=C(CCn1cc(Cl)cn1)N1CCN(CCOc2ccccc2)CC1` here?
**A.** -6.646%

**Q.** Which “Percent Effect” value does the source give for `Cc1cnc(NCC(C)(C)N2CCOCC2)nc1` here?
**A.** -8.824%

**Q.** For `CN(C)C(=O)Cn1c2c(ccc1=O)CCN(Cc1cnn(C)c1)CC2.O=C(O)C(F)(F)F`, which “Percent Effect” value is on record?
**A.** 120.2%

**Q.** `COc1cc(CN2CCC3(CC(Nc4ccncn4)C3)C2)cc(OC)c1` (stereo unspecified) was tested. Which “Percent Effect” value did it give?
**A.** 125.9%

**Q.** With `O=C(CN1C(=O)CCNC1=O)N1CCOC(c2ccc(Cl)c(Cl)c2)C1` (stereo unspecified) as the compound, how does the “Percent Effect” value read?
**A.** 6.471%

**Q.** With `N#Cc1cc2c(=O)n(CC(O)c3cccc(O)c3)ccc2[nH]c1=O` (stereo unspecified) as the compound, how does the “Percent Effect” value read?
**A.** -10.2%

**Q.** `CC(=O)N[C@@H]1CN(Cc2ccccc2-n2nc(C)cc2C)C[C@H]1C(C)C` was tested. Which “Percent Effect” value did it give?
**A.** 5.074%

**Q.** Which “Percent Effect” value does the source give for `Cc1cc(C)c(CNC(=O)NCc2ccc3c(c2)CCC3)c(=O)[nH]1` here?
**A.** -7.046%

**Q.** How did the “Percent Effect” value turn out when `COCCN1CCC2(CC1)CC(NCc1ccc(C)s1)c1ccccc12.O=C(O)C(F)(F)F.O=C(O)C(F)(F)F` (stereo unspecified) was run?
**A.** 109.1%

**Q.** Which “Percent Effect” value does the source give for `CCc1nc(CN(C)C(=O)c2cc(CN(CC)CC)c(CC)o2)no1` here?
**A.** 113.6%

**Q.** With `CC(=O)N(Cc1ncc(C)o1)C1CCN(Cc2noc(C)n2)C1` (stereo unspecified) as the compound, how does the “Percent Effect” value read?
**A.** 3.628%

**Q.** With `CC(C)Cc1noc(CN(C)C2CCS(=O)(=O)C2)n1` (stereo unspecified) as the compound, how does the “Percent Effect” value read?
**A.** -20.93%

**Q.** How did the “Percent Effect” value turn out when `CC(C)n1cc(C(=O)NCCCc2csc(N)n2)cn1` was run?
**A.** -8.171%

**Q.** Which “Percent Effect” value does the source give for `N#Cc1ccccc1CC1CCCS(=O)(=O)C1` (stereo unspecified) here?
**A.** 23.18%

**Q.** Which “Percent Effect” value does the source give for `NCc1csc(CCc2ccccc2)n1` here?
**A.** -7.942%

**Q.** Which “Percent Effect” value does the source give for `O=C1O[C@@H]2CN(Cc3ccccc3)C[C@@H]2N1CCCN1CCOCC1` here?
**A.** -2.411%

**Q.** `CN1CCC(c2cccc(-c3ccc(C(=O)O)cc3)n2)CC1` was tested. Which “Percent Effect” value did it give?
**A.** 143.4%

**Q.** `Cn1cc(C[C@H]2[C@@H](O)CCN2C(=O)C2CC=CC2)cn1` was tested. Which “Percent Effect” value did it give?
**A.** -1.047%

**Q.** `COCCCNC(=O)Cc1cc(-c2ccccc2)on1` was tested. Which “Percent Effect” value did it give?
**A.** -3.078%

**Q.** Which “Percent Effect” value does the source give for `Cc1cc(C(=O)NCCN2CCN(S(C)(=O)=O)CC2)no1.Cl` here?
**A.** 11.14%

**Q.** `CCOCCN1CCN(CCOC)CC1C` (stereo unspecified) was tested. Which “Percent Effect” value did it give?
**A.** -2.366%

**Q.** How did the “Percent Effect” value turn out when `Cc1ccc(O)c(CN2CCCCC2CCN2CCOCC2)c1` (stereo unspecified) was run?
**A.** 102.9%

**Q.** Which “Percent Effect” value does the source give for `CCc1noc(CN(C)C2CCN(c3sccc3C#N)C2=O)n1` (stereo unspecified) here?
**A.** 0.9243%

**Q.** How did the “Percent Effect” value turn out when `OCCc1cn(CC2CCCN(Cc3nccs3)C2)nn1` (stereo unspecified) was run?
**A.** -2.093%

**Q.** How did the “Percent Effect” value turn out when `CN(Cc1ccccc1NCc1cscn1)C(=O)c1cccs1` was run?
**A.** -0.6624%

**Q.** How did the “Percent Effect” value turn out when `Cc1ccc2c(c1)OC(C)CN2C(=O)CCc1cscn1` (stereo unspecified) was run?
**A.** -1.954%

**Q.** Which “Percent Effect” value does the source give for `Cc1noc(C)c1CN1CC[C@H](OCC2CC2)[C@@H](Cc2ccccc2)C1` here?
**A.** -6.774%

**Q.** `Cc1cccc(Nc2cc(C3CCCN(CC(N)=O)C3)ccn2)n1.O=CO.O=CO` (stereo unspecified) was tested. Which “Percent Effect” value did it give?
**A.** 109.2%

**Q.** Which “Percent Effect” value does the source give for `CNCc1n[nH]c(=O)n1-c1ccccc1Oc1ccccc1` here?
**A.** -7.871%

**Q.** Which “Percent Effect” value does the source give for `Cc1cccc(N2CC[C@@H]3[C@@H](CO[C@H]3CNC(=O)c3ccco3)C2)n1` here?
**A.** -1.973%

**Q.** How did the “Percent Effect” value turn out when `N#Cc1nccnc1N1CCC(COCc2ccccc2)C1` (stereo unspecified) was run?
**A.** -0.4127%

**Q.** For `CCOC(=O)CNC(=O)N1CCOC(Cc2ccc(OC)cc2)C1` (stereo unspecified), which “Percent Effect” value is on record?
**A.** -5.818%

**Q.** For `CC(=O)N1CCCC1c1ccc(-c2c(C)noc2C)cn1` (stereo unspecified), which “Percent Effect” value is on record?
**A.** -2.111%

**Q.** How did the “Percent Effect” value turn out when `O=C(c1cccc(N2CCCC2=O)c1)N1CCCC(n2cncn2)C1` (stereo unspecified) was run?
**A.** 0.04653%

**Q.** With `Cc1nn(C)c(N2CCOCC2)c1CNCc1ccnc(N(C)C)c1` as the compound, how does the “Percent Effect” value read?
**A.** -0.1268%

**Q.** `O=C(O)C1(Cc2ccc(F)cc2)CCCN(Cc2ccncc2)C1` (stereo unspecified) was tested. Which “Percent Effect” value did it give?
**A.** -12.28%

**Q.** Which “Percent Effect” value does the source give for `N#Cc1cc(NS(=O)(=O)c2cc(C(=O)O)cc(Cl)c2Cl)ccc1F` here?
**A.** 118.7%

**Q.** With `Cc1ncncc1-c1ccnc(NC(C)C)n1` as the compound, how does the “Percent Effect” value read?
**A.** 107.6%

**Q.** How did the “Percent Effect” value turn out when `O=C(c1ccco1)N1CC[C@@H]2[C@H]1CCC(=O)N2c1ccccc1` was run?
**A.** 9.276%

**Q.** With `Cc1ccc(CN2CCC[C@@H]3CN(C(=O)c4ccco4)C[C@@H]32)o1.O=C(O)C(F)(F)F` as the compound, how does the “Percent Effect” value read?
**A.** -0.1922%

**Q.** For `O=C(Nc1c(N2CCCC2)cccc1N1CCCC1)c1ccccn1`, which “Percent Effect” value is on record?
**A.** -1.766%

**Q.** `CCn1nc2c(cc1=O)CN(Cc1nc(-c3ccccn3)no1)CC2` was tested. Which “Percent Effect” value did it give?
**A.** -6.264%

**Q.** With `CCn1cc(S(=O)(=O)NC(=O)CCc2c[nH]c3ccccc23)cn1` as the compound, how does the “Percent Effect” value read?
**A.** 5.036%

**Q.** How did the “Percent Effect” value turn out when `CN1CCCN(C(=O)c2cnsn2)c2cc(Cl)ccc21` was run?
**A.** 103.8%

**Q.** For `Cc1ccc2c(n1)N(CCn1cccn1)CCN(C1CCOCC1)C2.O=C(O)C(F)(F)F.O=C(O)C(F)(F)F`, which “Percent Effect” value is on record?
**A.** 93.94%

**Q.** Which “Percent Effect” value does the source give for `Cc1cc(C(=O)N(C)S(=O)(=O)C(C)C)ccc1F` here?
**A.** -2.598%
